Measurements from PubChem BioAssay.
Active and inactive are the calls of the source.

Assays:
[1] = tested on: PRMT1 (protein arginine N-methyltransferase 1); experiment: PRMT1 binders on small-molecule microarrays, primary screen, biochemical, small-molecule microarray, 635 nm fluorescence (AID 1088); settings: small-molecule microarray binding, higher = more signal;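 also: binding of Prmt1 protein to compounds spotted on small-molecule microarray slides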
[2] = yeast growth modulation, basal conditions, primary screen, YJM789 clinical isolate, OD600, 24 h (AID 1089);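 also: growth of clinical yeast isolate S. cerevisiae YJM 789 seeded 1000 cells per well; test concentration not given here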; settings: S. cerevisiae YJM789 growth, higher = more signal, called active from +8 up or from −8 down
[3] = fission yeast growth modulation, primary screen, strain 972, OD600, 24 h, no modulator (AID 1090);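 also: basal condition with compound alone and no growth modifier present; test concentration not given here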; settings: S. pombe 972 growth, higher = more signal, called active from +8 up or from −8 down
[4] = S. cerevisiae growth modulation with rapamycin, primary screen, strain BY4716, OD600, 96 h (AID 1091); settings: higher = more signal, called active from +8 up or from −8 down; also: test concentration not given here
[5] = molecular target: Torsin-1A-interacting protein 2 (Homo sapiens) (UniProt Q8NFQ8); experiment: LULL1 binders on small-molecule microarray, primary screen, cell lysate, human LULL1 lysate, 635/667 nm fluorescence (AID 1092); settings: hLULL1 lysate binding, 635 nm fluorescence, higher = more signal;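 also: probe is lysate of COS7 cells overexpressing human LULL1; score merges per-feature 667 nm fluorescence with signal-to-noise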
Chain of Torsin-1A-interacting protein 2 (Homo sapiens) (Q8NFQ8 whole entry, looked up): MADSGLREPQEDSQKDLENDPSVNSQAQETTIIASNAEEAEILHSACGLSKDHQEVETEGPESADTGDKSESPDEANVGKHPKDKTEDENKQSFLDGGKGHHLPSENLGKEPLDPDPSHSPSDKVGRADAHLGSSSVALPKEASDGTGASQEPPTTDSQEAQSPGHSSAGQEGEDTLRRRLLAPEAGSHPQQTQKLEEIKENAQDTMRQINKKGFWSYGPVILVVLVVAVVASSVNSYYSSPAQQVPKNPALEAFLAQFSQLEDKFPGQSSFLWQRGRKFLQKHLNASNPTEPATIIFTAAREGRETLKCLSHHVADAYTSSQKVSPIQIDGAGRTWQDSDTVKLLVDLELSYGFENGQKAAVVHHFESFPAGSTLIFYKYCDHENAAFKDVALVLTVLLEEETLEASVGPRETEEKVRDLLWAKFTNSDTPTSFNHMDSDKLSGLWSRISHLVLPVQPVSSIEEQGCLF

[6] = E. coli growth modulation, two-sided OD650, primary screen, E. coli filamentation project, strain DRC41, 24 h (AID 1093); settings: OD650, 24 h, higher = more signal, called active from +8 up or from −8 down;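 also: MC1000 strain lacking acrAB efflux and sulA so SOS filamentation is blocked; test concentration not given here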
[7] = small-molecule microarray binders of probe aLefty2, primary screen, biochemical, biotinylated probe, 635/667 nm fluorescence (AID 1094); settings: higher = more signal;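 also: score merges spot fluorescence near 667 nm with spot signal-to-noise ratio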
[8] = tested on: Noggin (protein binding on small-molecule microarray); experiment: Noggin binders on small-molecule microarray, primary screen, biochemical, 635/667 nm fluorescence (AID 1095); settings: 635 nm fluorescence, higher = more signal;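 also: score merges 667 nm feature fluorescence with signal to noise over triplicate slides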
[9] = molecular target: Neurogenic locus notch homolog protein 3 (Homo sapiens) (UniProt Q9UM47); experiment: NOTCH3 binders on small-molecule microarray, primary screen, biochemical, 635/667 nm fluorescence (AID 1096); settings: NOTCH3 binding, 635 nm fluorescence, higher = more signal
Chain of Neurogenic locus notch homolog protein 3 (Homo sapiens) (Q9UM47 whole entry, looked up): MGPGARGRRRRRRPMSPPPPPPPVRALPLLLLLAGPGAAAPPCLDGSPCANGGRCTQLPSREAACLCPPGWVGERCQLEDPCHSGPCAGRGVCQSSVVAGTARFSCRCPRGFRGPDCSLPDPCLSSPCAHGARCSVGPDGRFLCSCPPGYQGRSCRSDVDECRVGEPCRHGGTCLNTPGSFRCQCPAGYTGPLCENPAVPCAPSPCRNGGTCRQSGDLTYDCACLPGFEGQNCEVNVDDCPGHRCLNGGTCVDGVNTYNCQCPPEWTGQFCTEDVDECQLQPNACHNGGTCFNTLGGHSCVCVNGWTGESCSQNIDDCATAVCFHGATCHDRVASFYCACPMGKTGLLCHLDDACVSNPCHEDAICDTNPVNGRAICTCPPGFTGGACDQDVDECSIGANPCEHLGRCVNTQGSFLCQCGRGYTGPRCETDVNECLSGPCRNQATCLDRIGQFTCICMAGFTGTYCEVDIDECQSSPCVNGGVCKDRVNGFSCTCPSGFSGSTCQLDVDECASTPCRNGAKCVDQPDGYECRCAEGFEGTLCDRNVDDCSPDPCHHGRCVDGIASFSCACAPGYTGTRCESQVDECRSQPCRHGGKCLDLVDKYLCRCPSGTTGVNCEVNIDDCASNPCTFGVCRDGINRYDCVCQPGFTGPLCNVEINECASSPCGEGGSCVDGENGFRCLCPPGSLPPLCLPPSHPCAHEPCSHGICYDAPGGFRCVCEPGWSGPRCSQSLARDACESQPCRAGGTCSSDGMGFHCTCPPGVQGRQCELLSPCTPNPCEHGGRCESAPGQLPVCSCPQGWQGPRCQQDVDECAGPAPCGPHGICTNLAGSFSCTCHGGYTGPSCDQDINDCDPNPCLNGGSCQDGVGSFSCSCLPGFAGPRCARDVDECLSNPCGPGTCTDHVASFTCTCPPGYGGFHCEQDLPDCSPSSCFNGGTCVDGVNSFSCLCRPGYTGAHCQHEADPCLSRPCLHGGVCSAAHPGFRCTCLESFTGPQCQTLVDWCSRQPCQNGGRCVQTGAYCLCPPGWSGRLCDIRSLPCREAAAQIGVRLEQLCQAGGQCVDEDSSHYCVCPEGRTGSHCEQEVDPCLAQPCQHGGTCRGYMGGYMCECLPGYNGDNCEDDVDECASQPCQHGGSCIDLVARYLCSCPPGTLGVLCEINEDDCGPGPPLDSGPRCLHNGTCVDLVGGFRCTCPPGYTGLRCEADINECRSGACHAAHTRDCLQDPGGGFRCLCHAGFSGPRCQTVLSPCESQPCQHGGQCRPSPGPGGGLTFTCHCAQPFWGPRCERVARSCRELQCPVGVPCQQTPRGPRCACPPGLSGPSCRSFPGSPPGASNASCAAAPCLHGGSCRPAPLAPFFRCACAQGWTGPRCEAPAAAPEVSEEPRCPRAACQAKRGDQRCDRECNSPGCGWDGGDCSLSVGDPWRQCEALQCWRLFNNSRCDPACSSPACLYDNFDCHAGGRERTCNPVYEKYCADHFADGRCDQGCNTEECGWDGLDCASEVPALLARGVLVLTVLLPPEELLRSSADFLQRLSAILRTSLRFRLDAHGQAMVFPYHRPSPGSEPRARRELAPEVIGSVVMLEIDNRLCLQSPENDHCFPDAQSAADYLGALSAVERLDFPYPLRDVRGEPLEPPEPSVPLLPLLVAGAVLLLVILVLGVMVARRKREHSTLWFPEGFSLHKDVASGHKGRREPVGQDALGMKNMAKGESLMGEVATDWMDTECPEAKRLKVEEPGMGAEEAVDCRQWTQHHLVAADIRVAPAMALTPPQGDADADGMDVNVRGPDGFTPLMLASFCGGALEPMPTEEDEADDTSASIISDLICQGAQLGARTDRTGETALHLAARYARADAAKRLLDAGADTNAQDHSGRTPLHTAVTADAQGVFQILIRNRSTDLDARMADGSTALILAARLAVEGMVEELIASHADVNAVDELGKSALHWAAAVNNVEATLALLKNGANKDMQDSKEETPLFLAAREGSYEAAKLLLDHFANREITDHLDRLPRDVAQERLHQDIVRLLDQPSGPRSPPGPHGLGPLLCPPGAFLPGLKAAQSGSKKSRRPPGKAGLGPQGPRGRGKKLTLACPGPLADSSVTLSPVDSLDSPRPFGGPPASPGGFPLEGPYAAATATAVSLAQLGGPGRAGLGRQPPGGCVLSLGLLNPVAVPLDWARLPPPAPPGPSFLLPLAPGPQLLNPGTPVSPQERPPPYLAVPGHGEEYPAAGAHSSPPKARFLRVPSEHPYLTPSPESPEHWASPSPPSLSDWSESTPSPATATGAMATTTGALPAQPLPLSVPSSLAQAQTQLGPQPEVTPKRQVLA

[10] = small-molecule microarray binders of probe aEGFR, primary screen, biochemical, biotinylated probe, 635/667 nm fluorescence (AID 1097); settings: higher = more signal;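 also: probe is a biotinylated anti-EGFR antibody binding compounds printed on slides; score combines fluorescence near 667 nm and signal to noise of each spot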
[11] = tested on: Plasmodium falciparum Sir2 (PF13_0152, Sir2A); experiment: pfSir2 binders on small-molecule microarrays, primary screen, biochemical, small-molecule microarray, 635 nm fluorescence (AID 1098); settings: small-molecule microarray binding, fluorescence 635 nm; higher = more signal;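 also: score merges spot fluorescence intensity with its signal-to-noise ratio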
[12] = small-molecule microarray binders of probe aDKK1, primary screen, biochemical, biotinylated probe, 635/667 nm fluorescence (AID 1099); settings: higher = more signal;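 also: score merges 667nm spot fluorescence with signal to noise across triplicate slides; reference of the scale not given here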
[13] = small-molecule microarray binders of probe aCHRDL2, primary screen, biochemical, biotinylated probe, 635/667 nm fluorescence (AID 1100); settings: higher = more signal
[14] = splicing luciferase reporter signal modulators, primary screen, spliceosome inhibition project, cell-based, HEK293, splice +/- reporter (AID 1101); settings: luminescence, 24 h, higher = more signal, called active from +8 up or from −8 down;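 also: HEK293 cells carrying a splicing-competent luciferase reporter gene; test concentration not given here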
[15] = molecular target: Fibroblast growth factor 10 (Homo sapiens) (UniProt O15520); experiment: FGF10 binders on small-molecule microarrays, primary screen, biochemical, small-molecule microarray, 635 nm fluorescence (AID 1102); settings: FGF10 binding, fluorescence 635 nm, higher = more signal
Chain of Fibroblast growth factor 10 (Homo sapiens) (O15520 whole entry, looked up): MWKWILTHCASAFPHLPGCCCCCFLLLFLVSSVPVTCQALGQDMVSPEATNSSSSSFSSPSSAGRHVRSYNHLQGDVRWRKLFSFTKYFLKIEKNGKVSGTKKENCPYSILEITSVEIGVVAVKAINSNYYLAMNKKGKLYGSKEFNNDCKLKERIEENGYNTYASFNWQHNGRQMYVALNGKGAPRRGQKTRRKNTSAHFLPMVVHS

[16] = tested on: glycogen synthase kinase-3 (GSK3A per assay name; protocol says GSK3B); experiment: GSK3 binders on small-molecule microarrays, primary screen, biochemical, small-molecule microarray, 635 nm fluorescence, GSK3A (AID 1103); settings: small-molecule microarray binding, fluorescence 635 nm; higher = more signal; also: the record names both GSK3A and GSK3B
[17] = molecular target: Epidermal growth factor receptor (Homo sapiens) (UniProt P00533); experiment: EGFR binders on small-molecule microarrays, primary screen, biochemical, small-molecule microarray, 635 nm fluorescence (AID 1104); settings: EGFR binding, higher = more signal;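 also: score merges 667 nm emission intensity with spot signal to noise over triplicate slides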
Chain of Epidermal growth factor receptor (Homo sapiens) (P00533 whole entry, looked up): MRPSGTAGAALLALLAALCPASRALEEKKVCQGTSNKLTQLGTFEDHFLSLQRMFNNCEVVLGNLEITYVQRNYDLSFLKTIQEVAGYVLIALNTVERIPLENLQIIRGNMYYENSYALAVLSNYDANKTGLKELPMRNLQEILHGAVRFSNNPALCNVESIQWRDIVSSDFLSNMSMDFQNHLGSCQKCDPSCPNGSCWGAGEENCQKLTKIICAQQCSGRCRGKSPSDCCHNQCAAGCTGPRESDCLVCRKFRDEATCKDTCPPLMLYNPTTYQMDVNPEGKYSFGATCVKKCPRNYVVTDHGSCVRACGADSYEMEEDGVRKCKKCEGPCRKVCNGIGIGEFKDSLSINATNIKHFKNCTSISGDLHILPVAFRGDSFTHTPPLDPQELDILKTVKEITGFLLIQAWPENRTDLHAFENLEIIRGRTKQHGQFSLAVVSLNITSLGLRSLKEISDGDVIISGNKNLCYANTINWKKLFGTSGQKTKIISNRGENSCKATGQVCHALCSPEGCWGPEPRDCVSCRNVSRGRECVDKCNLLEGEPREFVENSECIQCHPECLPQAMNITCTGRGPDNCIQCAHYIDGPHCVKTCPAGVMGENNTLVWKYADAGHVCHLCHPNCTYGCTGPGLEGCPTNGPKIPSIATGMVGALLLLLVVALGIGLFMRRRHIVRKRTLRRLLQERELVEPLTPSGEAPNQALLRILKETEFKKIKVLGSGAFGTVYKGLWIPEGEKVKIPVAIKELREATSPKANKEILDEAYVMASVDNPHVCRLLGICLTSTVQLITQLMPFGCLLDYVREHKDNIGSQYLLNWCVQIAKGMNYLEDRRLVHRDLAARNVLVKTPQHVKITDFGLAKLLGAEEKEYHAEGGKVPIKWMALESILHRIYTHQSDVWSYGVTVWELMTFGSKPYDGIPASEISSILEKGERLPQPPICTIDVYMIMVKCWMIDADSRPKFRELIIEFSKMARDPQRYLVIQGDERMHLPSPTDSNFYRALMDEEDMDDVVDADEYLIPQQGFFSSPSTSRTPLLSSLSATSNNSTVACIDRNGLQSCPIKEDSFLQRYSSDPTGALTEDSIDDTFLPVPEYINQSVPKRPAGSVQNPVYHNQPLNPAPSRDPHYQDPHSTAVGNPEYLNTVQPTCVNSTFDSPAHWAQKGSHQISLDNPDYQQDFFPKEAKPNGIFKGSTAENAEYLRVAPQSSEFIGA

[18] = molecular target: Follistatin-related protein 3 (Homo sapiens) (UniProt O95633); experiment: FSTL3 binders on small-molecule microarrays, primary screen, biochemical, small-molecule microarray, 635 nm fluorescence (AID 1105); settings: FSTL3 binding, higher = more signal;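 also: score merges emission near 667 nm and signal to noise per printed spot across three slides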
Chain of Follistatin-related protein 3 (Homo sapiens) (O95633 whole entry, looked up): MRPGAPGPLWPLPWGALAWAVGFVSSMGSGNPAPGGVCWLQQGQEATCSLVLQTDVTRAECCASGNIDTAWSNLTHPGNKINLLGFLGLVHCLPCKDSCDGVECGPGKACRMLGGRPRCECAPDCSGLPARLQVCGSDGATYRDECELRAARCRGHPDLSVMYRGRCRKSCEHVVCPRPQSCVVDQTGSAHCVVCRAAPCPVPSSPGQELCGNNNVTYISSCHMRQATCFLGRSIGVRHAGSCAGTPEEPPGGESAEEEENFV

[19] = molecular target: Dickkopf-related protein 1 (Homo sapiens) (UniProt O94907); experiment: DKK1 binders on small-molecule microarrays, primary screen, biochemical, small-molecule microarray, 635 nm fluorescence scan (AID 1106); settings: DKK1 binding, higher = more signal;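 also: score merges emission near 667 nm with signal to noise over three replicate slides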
Chain of Dickkopf-related protein 1 (Homo sapiens) (O94907 whole entry, looked up): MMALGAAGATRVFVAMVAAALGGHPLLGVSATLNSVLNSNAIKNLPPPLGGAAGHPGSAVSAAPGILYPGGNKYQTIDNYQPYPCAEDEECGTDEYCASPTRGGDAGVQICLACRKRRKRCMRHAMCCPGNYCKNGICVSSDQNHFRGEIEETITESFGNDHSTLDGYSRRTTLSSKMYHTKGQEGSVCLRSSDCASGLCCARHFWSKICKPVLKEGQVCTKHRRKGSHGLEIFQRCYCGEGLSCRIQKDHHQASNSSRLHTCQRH

[20] = tested on: Inhibin beta A chain (activin A); experiment: INHBA (activin A) binders on microarrays, primary screen, biochemical, small-molecule microarray, 635 nm fluorescence scan (AID 1107); settings: small-molecule microarray binding, higher = more signal;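 also: mouse activin A protein probed at 4.33 µg/mL on printed slides; score merges bound-protein fluorescence near 667 nm with spot signal-to-noise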

Row | SMILES | composite z-score [1] | z-score [2] | z-score [3] | z-score [4] | composite z-score [5] | z-score [6] | composite z-score [7] | composite z-score [8] | composite z-score [9] | composite z-score [10] | composite z-score [11] | composite z-score [12] | composite z-score [13] | z-score [14] | composite z-score [15] | composite z-score [16] | composite z-score [17] | composite z-score [18] | composite z-score [19] | composite z-score [20]
1 | COc1ccc(CC[C@H](O)c2cccc(OCC(=O)OC(C)(C)C)c2)cc1 | 1.55 | -2.98 (inactive) | -3.06 (inactive) | 28.1 (active) | 2.12 | 0.362 (inactive) | 0.165 | 0.956 | 1.09 | 0.0656 | 1.16 | 0.15 | -0.0667 | 1.3 (inactive) | 0.883 | 1.06 | 0.344 | 1.09 | 0.688 | -0.0035
2 | CN(C)CCCNC(=O)[C@@]1(Cc2ccccc2I)c2ccccc2C(=O)N(Cc2ccccc2)[C@H]1c1ccc(CO)cc1 | 1.53 | -0.282 (inactive) | -14 (active) | -2.33 (inactive) | 3.43 | 0.207 (inactive) | -0.542 | 0.557 | 1.08 | 0.0054 | 1.54 | 1.04 | -0.726 | 0.652 (inactive) | 1.37 | 1.33 | 0.17 | 0.617 | 0.707 | 0.0573
3 | CO[C@H]1O[C@H](CO)[C@@H](OC(=O)Nc2ccc(C(F)(F)F)cc2)[C@H](OC(=O)Nc2ccccc2-c2ccccc2)[C@@H]1OC(=O)Nc1ccccc1-c1ccccc1 | 1.54 | 0.94 (inactive) | 1.25 (inactive) | 4.92 (inactive) | 2.4 | 0.193 (inactive) | 0.33 | 1.32 | 1.02 | 0.0752 | 1.46 | 1.07 | 0.61 | -0.0628 (inactive) | 1.04 | 1.29 | 0.35 | 1.37 | 0.507 | 0.0026
4 | Cc1ccc(F)cc1S(=O)(=O)N[C@@H]1CCN(Cc2ccc3c(c2)OCO3)C1 | -0.5 | 0.158 (inactive) | -2.41 (inactive) | 1.23 (inactive) | -0.539 | -1.4 (inactive) | -0.148 | 0.171 | -0.307 | -0.226 | 0.0014 | -0.247 | -0.289 | -0.0924 (inactive) | -0.24 | -0.191 | 0.0122 | -0.272 | 0.537 | 0.528
5 | CC(=O)NCCCC[C@@H]1NC(=O)[C@@H]2C[C@H](C(=O)NCCCCCC[N+](C)(C)C)[C@H](c3ccc(O)cc3)N2C1=O | 0.914 | 0.124 (inactive) | -0.16 (inactive) | 0.216 (inactive) | 1.43 | -0.453 (inactive) | 0.104 | 0.761 | 0.157 | -0.476 | 1.42 | -0.134 | -0.208 | -0.0826 (inactive) | 0.518 | 0.224 | 0.0882 | 0.977 | 1.12 | 0.645
6 | COC(=O)[C@@]1(Cc2ccccc2)[C@@H]2[C@@H](CC(=O)[C@H]2CC(=O)C(=O)N(C)C)CN1C(=O)c1ccccc1 | -0.476 | 1.02 (inactive) | 1.29 (inactive) | 0.633 (inactive) | 3.34 | -0.2 (inactive) | -0.0221 | -0.505 | -0.18 | 0.142 | 1.05 | 0.0889 | 0.929 | -0.155 (inactive) | 0.225 | -0.901 | -0.185 | -0.0272 | -0.782 | 0.988
7 | C=CCNC(=O)[C@H]1[C@@H]2C(=O)O[C@@H](c3ccccc3)[C@@H](c3ccccc3)N2[C@@H](c2ccc(O)cc2)[C@]12C(=O)Nc1ccc(C#CC3=CCCCC3)cc12 | 1.42 | 1.51 (inactive) | 0.614 (inactive) | 1.98 (inactive) | 1.54 | -0.197 (inactive) | 0.384 | 1 | 0.758 | -0.17 | 1.14 | 0.593 | 0.662 | 0.622 (inactive) | 0.703 | 1.13 | 0.859 | 0.696 | 0.909 | 1.31
8 | C/C=C/CN(C(=O)C#Cc1ccccc1)[C@H](CO[Si](C)(C)C(C)(C)C)c1ccccc1 | 0.437 | -0.185 (inactive) | -0.463 (inactive) | -0.177 (inactive) | 0.571 | 2.76 (inactive) | -0.192 | -1.01 | -1.35 | -0.595 | -0.435 | -0.65 | -0.169 | -3.21 (inactive) | -1.27 | -0.0745 | -1.37 | -1.44 | -0.72 | 1.19
9 | CCOC(=O)C[C@H]1[C@H](OC(=O)c2ccc(C(=O)c3ccccc3)cc2)[C@@H](NC(=O)c2ccc3ccccc3c2)c2cc(OCCCO)ccc2N1C(=O)c1ccc2ccccc2n1 | 1.26 | 0.216 (inactive) | -0.629 (inactive) | 0.256 (inactive) | 0.962 | 1.79 (inactive) | 0.0249 | 0.836 | 1.03 | 0.111 | 0.608 | 0.124 | 0.0404 | -0.372 (inactive) | 0.388 | 0.712 | 0.598 | 0.624 | 0.713 | 0.676
10 | C[C@]1(C(=O)NCC(F)(F)F)c2ccccc2C(=O)N(Cc2ccc(OC(F)(F)F)cc2)[C@H]1c1ccc(CO)cc1 | 0.64 | 0.0118 (inactive) | -0.47 (inactive) | -0.568 (inactive) | 1.03 | -0.975 (inactive) | -0.133 | 0.344 | -0.464 | -0.0987 | 1.34 | -0.0378 | 0.0314 | -0.24 (inactive) | 0.155 | -0.507 | 0.179 | -0.345 | 0.0106 | 0.19
